Values joined by “and” are separate entries in the source; they are usually repeats but may differ in a detail not shown here. Equal entries are not always repeated. Compounds without any hit were thinned out: in the full panel of roughly 79,000, 15% have a hit. A number with no mark means an inactive call. Active and inactive are the calls of the source. Cut-off read from the data, not from the text of the source: active = growth inhibition above about 70%; inactive = the rest.

A short description of test [1]: NCI Yeast Anticancer Drug Screen. Data for the rad50 strain (AID 155).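 Note: 0% = growth of vehicle-only cultures of the same strain.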 The settings on record: S. cerevisiae rad50 strain growth inhibition; at 50.0 µM; stronger effect = higher value. Summed up: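 Compounds were tested on a yeast strain with an engineered DNA damage repair alteration; the reported value is growth inhibition normalised to vehicle treatment.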
The nature of test [2]: NCI Yeast Anticancer Drug Screen. Data for the mec2-1 strain (AID 157). The settings on record: S. cerevisiae mec2-1 strain, at 50.0 µM, stronger effect = higher value. Summed up: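 Compounds were applied to mec2-1 yeast cells. Their growth was then compared with that of vehicle-treated cultures to give growth inhibition.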
Test [3] is described as follows: NCI Yeast Anticancer Drug Screen. Data for the sgs1 mgt1 strain (AID 161).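 Note: 0% = growth of cultures given vehicle only.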 The settings on record: S. cerevisiae sgs1 mgt1 strain, at 50.0 µM, stronger effect = higher value. A digest of the protocol:
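Compounds are added to genetically altered yeast, and growth is compared with cultures given vehicle alone to give percent inhibition.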

Test [4] can be described thus: NCI Yeast Anticancer Drug Screen. Data for the cln2 rad14 strain (AID 165).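 Note: 0% = growth equal to vehicle treated cultures.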 The settings on record: S. cerevisiae cln2 rad14 strain, at 50.0 µM, stronger effect = higher value. Summed up:
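Strain: cln2 rad14 yeast, altered in cell cycle control and DNA damage repair. Read-out: growth inhibition vs vehicle.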

Test [5] in a line: NCI Yeast Anticancer Drug Screen. Data for the bub3 strain (AID 167). The conditions noted are these: S. cerevisiae bub3 mutant strain, at 50.0 µM, stronger effect = higher value. Summed up:
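Growth of a checkpoint-deficient yeast mutant is measured after compound exposure. Values represent inhibition relative to vehicle.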

Test [6] in a line: NCI Yeast Anticancer Drug Screen. Data for the mlh1 rad18 strain (AID 175). The conditions noted are these: S. cerevisiae mlh1 rad18 strain growth inhibition; at 50.0 µM; stronger effect = higher value. Summed up:
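A repair-deficient yeast strain is exposed to test compound, and growth is scored relative to vehicle-treated controls.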

Turning to `O=C(O)CCC(=O)O.[Ni]`, the growth inhibition is -29.1% in test [1]; -17.1% in test [2]; -27% in test [3]; -36.5% in test [4]; -31.2% in test [5]; -18.3% in test [6].
On to `BrC(Br)c1cccc(C(Br)Br)c1`, for which the growth inhibition in test [1] is 55.7%; in test [2] it was 37.8%; in test [3], 27.1%; in test [4], 37.5%; in test [5], 64%; in test [6] it was 56.6%.
Take `CCN1C[C@]2(COC)[C@H](O)C[C@H](OC)[C@]34C1[C@H]([C@H](OC)[C@H]23)[C@]1(OC(C)=O)[C@H]2[C@@H](OC(=O)c3ccccc3)[C@](O)(C[C@H]24)[C@@H](OC)[C@@H]1O`: the growth inhibition was 14.6% in test [1]; -4% in test [2]; 5.8% in test [3]; -6.85% in test [4]; 24.9% in test [5]; -69.3% in test [6].
As for `CNC(=O)Oc1cccc2c1C(=O)OC2=O`, the growth inhibition is -2.7% in test [1]; 4.25% in test [2]; -6.55% in test [3]; -25.1% in test [4]; 2.15% in test [5]; 7.1% in test [6].
With `CC(=O)OC1CC(OC2C(O)CC(OC3C(O)CC(OC4CCC5(C)C(CCC6C5CC(O)C5(C)C(C7=CC(=O)OC7)CCC65O)C4)OC3C)OC2C)OC(C)C1OC1OC(CO)C(O)C(O)C1O` (configuration not stated), the growth inhibition in test [1] is 6.05%; in test [2] it was -15.4%; in test [3], -25.1%; in test [4], 5%; in test [5] it was 5.7%; in test [6] it was 10.6%.
On to `O.O=S(=O)(O)O.[Co+3].[NH2-].[NH2-].[NH2-].[NH2-].[OH-]`, for which the growth inhibition in test [1] was 31.2%; in test [2], 10.7%; in test [3], 8.6%; in test [4], 29.2%; in test [5] it was 12.4%; in test [6], 21.5%.
In the case of `O=C(Oc1ccc(S(=O)(=O)F)cc1Cl)c1ccc([N+](=O)[O-])cc1`, the growth inhibition in test [1] was 92.5% (active); in test [2] it was 68%; in test [3], 94.7% (active); in test [4], 92.8% (active); in test [5], 60%; in test [6], 93.7% (active).
In the case of `NC(Cc1ccc(N(CCCl)Cc2ccccc2)cc1)C(=O)O` (configuration not stated), the growth inhibition in test [1] was 10.1%; in test [2], -13.2%; in test [3], 2%; in test [4], -3.85%; in test [5] it was -29.2%; in test [6] it was -31.5%.
On to `CCOC(=O)C(Br)C(C)C` (configuration not stated), for which the growth inhibition was 24.1% in test [1]; 12% in test [2]; 16.1% in test [3]; 24.6% in test [4]; 7.6% in test [5]; 10.5% in test [6].
As to `CCOC(=O)C1Cc2ccc(OC)cc2C2=CC(=O)CCC21` (configuration not stated), the growth inhibition in test [1] is -13.4%; in test [2], -16.9%; in test [3] it was -9.4%; in test [4], 1.65%; in test [5], 5.4%; in test [6], -1.15%.
Regarding `O=C1OP2(c3ccccc3)(OC(=O)c3ccccc32)c2ccccc21`, the growth inhibition was 18.6% in test [1]; 16.2% in test [2]; 20.4% in test [3]; -20.3% in test [4]; -18.5% in test [5]; 14.3% in test [6].
As to `O=C(Oc1cc(Cl)c(S(=O)(=O)F)cc1Cl)c1ccccc1Cl`, the growth inhibition in test [1] was 93.5% (active); in test [2], 96% (active); in test [3], 97.1% (active); in test [4], 86.8% (active); in test [5], 94.9% (active); in test [6] it was 96.8% (active).
On to `O=C1NC(=O)C(=O)C(=O)N1`, for which the growth inhibition was -16.2% in test [1]; 8.15% in test [2]; -1.75% in test [3]; -32.2% in test [4]; 1% in test [5]; 0.5% in test [6].
With `CC12CCC3C(=CC=C4CC(O)CCC43C)C1CCC2=O` (configuration not stated), the growth inhibition in test [1] is 1.9% and 14.2%; in test [2], 17.2% and 0.65%; in test [3], 18.6% and 10.6%; in test [4], 0.95% and -45.7%; in test [5], 22.9% and -11.6%; in test [6] it was 23.1% and 16.1%.
In the case of `CCOC(=O)C(C(=O)OCC)c1ccccc1`, the growth inhibition is 7.05% and 25.4% in test [1]; -11% and 12.9% in test [2]; 11.7% and 11.1% in test [3]; 2.4% and 3.75% in test [4]; 40.4% and 23.1% in test [5]; -0.15% and 9.55% in test [6].
As for `COc1ccccc1CC(C)N` (configuration not stated), the growth inhibition in test [1] was 1.35%; in test [2] it was -5.6%; in test [3], 8.3%; in test [4] it was 16%; in test [5], 16.1%; in test [6], 16.3%.
As for `COc1ccccc1CC(C)NC(C)Cc1ccccc1OC` (configuration not stated), the growth inhibition in test [1] was 2.25%; in test [2], -3.4%; in test [3] it was 8.05%; in test [4], -1.8%; in test [5], -1.4%; in test [6], 7.6%.
In the case of `[Cl][Hg][c]1ccccc1N=Nc1ccccc1I`, the growth inhibition was 99.2% (active) in test [1]; 98.8% (active) in test [2]; 99.2% (active) in test [3]; 98.8% (active) in test [4]; 99.3% (active) in test [5]; 99.2% (active) in test [6].
Regarding `O=NN1CCOC1=NC1CCCCC1`, the growth inhibition in test [1] is -3.65%; in test [2], -12.2%; in test [3], -11.2%; in test [4], -63%; in test [5] it was -22.7%; in test [6], -9%.
With `O=[N+]([O-])c1ccc(NC(c2ccccc2)P(=O)(Oc2ccccc2)Oc2ccccc2)cc1` (configuration not stated), the growth inhibition is -1.75% in test [1]; -6.4% in test [2]; -43.1% in test [3]; -6% in test [4]; -2.05% in test [5]; 3.65% in test [6].
Take `O=C(OCCOc1ccccc1)C(Cl)(Cl)Cl`: the growth inhibition was -6.05% in test [1]; -7.1% in test [2]; 10.6% in test [3]; -8.8% in test [4]; 12.3% in test [5]; 3.25% in test [6].
Consider `CC12OC1(C)C1C(=O)OCC1C2=O` (configuration not stated), for which the growth inhibition in test [1] is 3.4%; in test [2], 3.6%; in test [3], -3.45%; in test [4] it was 3.95%; in test [5], 3%; in test [6], -0.95%.

The values are drawn from PubChem BioAssay (NCI).
